Source: PubChem BioAssay
The source made the active and inactive calls.

Biological target: Torsin-1A-interacting protein 2 (Homo sapiens) (UniProt Q8NFQ8)
Sequence (Q8NFQ8 whole entry, looked up): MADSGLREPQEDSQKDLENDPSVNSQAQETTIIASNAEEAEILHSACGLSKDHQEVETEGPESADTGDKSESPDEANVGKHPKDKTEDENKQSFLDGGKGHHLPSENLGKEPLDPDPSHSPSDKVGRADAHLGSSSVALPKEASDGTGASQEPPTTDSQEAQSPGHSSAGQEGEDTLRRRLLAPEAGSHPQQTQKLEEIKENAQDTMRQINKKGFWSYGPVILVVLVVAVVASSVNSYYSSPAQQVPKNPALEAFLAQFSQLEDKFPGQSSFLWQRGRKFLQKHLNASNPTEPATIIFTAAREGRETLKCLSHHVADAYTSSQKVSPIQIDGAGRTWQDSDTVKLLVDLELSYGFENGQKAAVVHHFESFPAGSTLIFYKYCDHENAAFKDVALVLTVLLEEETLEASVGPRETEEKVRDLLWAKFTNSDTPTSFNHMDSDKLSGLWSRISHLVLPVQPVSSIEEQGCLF
Assay: small molecules binding lysate-expressed LULL1 – cell lysate, human LULL1 lysate, 635/667 nm fluorescence, primary screen (AID 1092);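 also: probe is lysate of COS7 cells overexpressing human LULL1; score merges per-feature 667 nm fluorescence with signal-to-noise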
Conditions: small-molecule microarray, hLULL1 lysate binding, 635 nm fluorescence; higher = more signal
In the case of `CC(C)c1ccc(NN2C(C(O)C(C)c3ccccc3)C=CC3C(=O)N(c4ccccc4)C(=O)C32)cc1` (stereo not drawn), the composite z-score is reported as 3.18.
With `Cc1ccc(S(=O)(=O)N2[C@@H](c3ccccc3)C(C(=O)O)=C[C@H]2C(C)(C)C)cc1` the composite z-score was 2.88.
Work on `CCOC(=O)C1=CC[C@@H](c2ccccc2)N(S(=O)(=O)c2ccc(C)cc2)[C@@H]1C#N` yielded a composite z-score of 2.69.
In the case of `COCCOC(=O)N1C(=O)[C@@]2(c3cc(C#CCC(C(=O)OC)C(=O)OC)ccc31)[C@H](C(=O)N1CCc3cc(OC)c(OC)cc3C1)[C@H]1C(=O)O[C@H](c3ccccc3)[C@H](c3ccccc3)N1[C@@H]2c1ccccc1OCCO`, the composite z-score is reported as 2.34.
In the case of `CN(C)CCCC[C@@H]1NC(=O)[C@H]2C[C@@H](C(=O)NCCCCCCNC(=O)CS)[C@@H](c3cccc(OCCO)c3)N2C1=O`, the composite z-score is reported as 0.935.
For `COc1cc2c(cc1O)C(C)N(Cc1sc3ccccc3c1Cl)CC2` (stereo not drawn), the composite z-score was -0.0038.
Molecule `COCCOC(=O)N1C(=O)[C@@]2(c3cc(C#CCC(C(=O)OC)C(=O)OC)ccc31)[C@H](c1ccc(O)cc1)N1[C@H](c3ccccc3)[C@H](c3ccccc3)OC(=O)[C@H]1[C@@H]2C(=O)N1CCc2cc(OC)c(OC)cc2C1` has a composite z-score of 2.56.
With `CCOC(=O)C1=CCC(c2ccncc2)N(S(=O)(=O)c2ccc(C)cc2)C1` (stereo not drawn) the composite z-score was 3.84.
Work on `COC(=O)[C@@]1(Cc2ccc(F)cc2)[C@H]2c3cc(C(=O)N4CCCC4)n(Cc4ccc(C(F)(F)F)nc4)c3C[C@H]2CN1C(=O)c1ccccc1` yielded a composite z-score of 2.29.
For `CC(C)(C)OC(=O)CC[C@@]1(C(N)=O)N=C(c2ccc(OCCCO)cc2)O[C@@H]1c1ccccc1CN=[N+]=[N-]`, the composite z-score was 2.86.
Molecule `C=CCNC(=O)[C@H]1[C@@H]2C(=O)O[C@@H](c3ccccc3)[C@@H](c3ccccc3)N2[C@@H](c2ccc(OCCO)cc2)[C@]12C(=O)N(C(=O)OCCOC)c1ccc(C#CCC(C(=O)OC)C(=O)OC)cc12` has a composite z-score of 3.45.
`C=CCOC(=O)[C@H]1[C@@H]2C(=O)O[C@@H](c3ccccc3)[C@@H](c3ccccc3)N2[C@@H](c2ccc(OCCOC(=O)[C@@H]3C[C@@H]4C(=O)N[C@@H](Cc5ccccc5)C(=O)N4[C@@H]3c3ccc(O)cc3)cc2)[C@]12C(=O)Nc1ccc(I)cc12` showed a composite z-score of 1.93.
Molecule `CCN1C(=O)C2CC(=O)C3C(CN(S(=O)(=O)c4ccc(C)cc4)C3c3ccc(C)cc3)C2C1=O` (stereo not drawn) has a composite z-score of 2.75.
In the case of `C=C(C)C1CN([C@H](CO)c2ccccc2)C(=O)/C1=C\c1ccccc1` (stereo partly drawn), the composite z-score is reported as -0.302.
Work on `C=C(COC)C(=O)CC[C@H](OC(C)=O)c1ccc(CO)o1` yielded a composite z-score of 2.
Work on `COC(=O)C(CC#Cc1ccc2c(c1)[C@]1(C(=O)N2)[C@H](C(=O)NC[C@H](O)c2ccccc2)[C@H]2C(=O)O[C@H](c3ccccc3)[C@H](c3ccccc3)N2[C@@H]1c1ccc(O)cc1)C(=O)OC` yielded a composite z-score of 0.719.
With `C=C[C@H](OC)[C@@H](O)c1ccc(OC)c(O)c1` the composite z-score was -0.456.
Work on `CC[C@@H](O[Si](C#C[Si](C(C)C)(C(C)C)C(C)C)(C(C)C)C(C)C)c1cn(Cc2cccc(Cl)c2)nn1` yielded a composite z-score of -0.0557.
`COC(=O)C1=CC(c2ccc(CO)cc2)=CC(C2CC2)N(Cc2cc3c(cc2Br)OCO3)C=C1C(=O)OC` (stereo not drawn) gave a composite z-score of 2.87.
`O=C(NCCN1CCOCC1)[C@@H]1c2ccccc2C(=O)N(CC23CC4CC(CC(C4)C2)C3)[C@H]1c1ccc(CO)cc1` showed a composite z-score of 3.23.
Work on `COCCCNC(=O)[C@@]1(CCC(=O)OC(C)(C)C)N=C(c2ccc(OCCCO)cc2)O[C@H]1c1ccccc1` yielded a composite z-score of 3.51.
`CN1C2C=C(c3ccc(CO)cc3)C(C3C(=O)N(C(N)=O)C(=O)C32)C1C1CC1` (stereo not drawn) showed a composite z-score of -0.0967.
Work on `N#Cc1ccc(NN2C(C(O)c3ccc(B(O)O)cc3)C=CC3CN(c4ccccc4)C(=O)C32)cc1` (stereo not drawn) yielded a composite z-score of 0.847.

Tested on: not listed separately
Assay: optical density change of DRC41 E. coli – strain DRC41, OD650, 24 h, E. coli filamentation project, primary screen (AID 1093);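 also: MC1000 strain lacking acrAB efflux and sulA so SOS filamentation is blocked; test concentration not given here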
Conditions: E. coli DRC41 growth, higher = more signal, called active from +8 up or from −8 down
In the case of `O=C(O)C1=CC[C@H]2C(=O)N(c3ccccc3)C(=O)[C@@H]12`, the z-score is reported as -0.148 (inactive).
With `C=CC[C@H](OC(=O)Nc1ccc(SC)cc1)c1ccc(O)c(F)c1` the z-score was 0.622 (inactive).
With `COC(=O)C1(CC(C)C)C=C2C(=C(C)C(=O)C2C)CN1` (stereo not drawn) the z-score was -0.698 (inactive).
For `[N-]=[N+]=NCc1ccccc1C[C@]1(C(=O)N2CCCCC2)COC(c2ccc(OCCCO)cc2)=N1`, the z-score was 3.43 (inactive).
For `C=C[C@H](C)[C@@H](OC(=O)Nc1ccc(SC)cc1)c1ccc(OCCO)cc1`, the z-score was 0.441 (inactive).
In the case of `COC(=O)Cn1c(C(=O)N(C)C)cc2c1C[C@H]1CN(C(=O)c3ccccc3)[C@@](Cc3ccccc3)(C(=O)OC)[C@@H]21`, the z-score is reported as -0.537 (inactive).
With `O=C1c2ccccc2[C@](Cc2ccccc2I)(C(=O)NCCN2CCOCC2)[C@H](c2ccc(CO)cc2)N1Cc1ccccc1C(F)(F)F` the z-score was -1.82 (inactive).
With `Cc1ccc(S[C@]2(C(=O)NCCN3CCOCC3)CC(=O)N(C(C)C)[C@@H]2c2ccc(CO)cc2I)cc1` the z-score was 3.42 (inactive).
For `C=C(CCCC)C(=O)CC[C@H](OC(=O)c1ccccc1-c1ccccc1C(=O)O)c1cccc(OCCO)c1`, the z-score was 0.171 (inactive).
For `[N-]=[N+]=Nc1ccccc1C[C@@]1(C(=O)NCc2ccccc2)N=C(c2ccc(OCCCO)cc2)O[C@@H]1c1ccccc1`, the z-score was 0.594 (inactive).
With `C=CCNC(=O)[C@@H]1[C@H]2C(=O)O[C@H](c3ccccc3)[C@H](c3ccccc3)N2[C@H](c2ccc(OCCO)cc2)[C@@]12C(=O)Nc1ccc(C#CC3=CCCCC3)cc12` the z-score was -0.639 (inactive).
With `CC(C)C[C@@H]1NC(=O)[C@H]2C[C@@H](C(=O)O)[C@@H](c3cccc(OCCO)c3)N2C1=O` the z-score was 0.767 (inactive).
For `CC(C)c1ccc(NN2C(C(O)C(C)c3ccccc3)C=CC3C(=O)N(c4ccccc4)C(=O)C32)cc1` (stereo not drawn), the z-score was -1.28 (inactive).
In the case of `Cc1ccc(S(=O)(=O)N2[C@@H](c3ccccc3)C(C(=O)O)=C[C@H]2C(C)(C)C)cc1`, the z-score is reported as -0.231 (inactive).
For `CCOC(=O)C1=CC[C@@H](c2ccccc2)N(S(=O)(=O)c2ccc(C)cc2)[C@@H]1C#N`, the z-score was 0.405 (inactive).
In the case of `COCCOC(=O)N1C(=O)[C@@]2(c3cc(C#CCC(C(=O)OC)C(=O)OC)ccc31)[C@H](C(=O)N1CCc3cc(OC)c(OC)cc3C1)[C@H]1C(=O)O[C@H](c3ccccc3)[C@H](c3ccccc3)N1[C@@H]2c1ccccc1OCCO`, the z-score is reported as 1.09 (inactive).
For `CN(C)CCCC[C@@H]1NC(=O)[C@H]2C[C@@H](C(=O)NCCCCCCNC(=O)CS)[C@@H](c3cccc(OCCO)c3)N2C1=O`, the z-score was -0.12 (inactive).
With `COc1cc2c(cc1O)C(C)N(Cc1sc3ccccc3c1Cl)CC2` (stereo not drawn) the z-score was 0.566 (inactive).
In the case of `COCCOC(=O)N1C(=O)[C@@]2(c3cc(C#CCC(C(=O)OC)C(=O)OC)ccc31)[C@H](c1ccc(O)cc1)N1[C@H](c3ccccc3)[C@H](c3ccccc3)OC(=O)[C@H]1[C@@H]2C(=O)N1CCc2cc(OC)c(OC)cc2C1`, the z-score is reported as 0.794 (inactive).
For `CCOC(=O)C1=CCC(c2ccncc2)N(S(=O)(=O)c2ccc(C)cc2)C1` (stereo not drawn), the z-score was 0.336 (inactive).
With `COC(=O)[C@@]1(Cc2ccc(F)cc2)[C@H]2c3cc(C(=O)N4CCCC4)n(Cc4ccc(C(F)(F)F)nc4)c3C[C@H]2CN1C(=O)c1ccccc1` the z-score was -0.293 (inactive).
In the case of `CC(C)(C)OC(=O)CC[C@@]1(C(N)=O)N=C(c2ccc(OCCCO)cc2)O[C@@H]1c1ccccc1CN=[N+]=[N-]`, the z-score is reported as 0.035 (inactive).
In the case of `C=CCNC(=O)[C@H]1[C@@H]2C(=O)O[C@@H](c3ccccc3)[C@@H](c3ccccc3)N2[C@@H](c2ccc(OCCO)cc2)[C@]12C(=O)N(C(=O)OCCOC)c1ccc(C#CCC(C(=O)OC)C(=O)OC)cc12`, the z-score is reported as -0.0319 (inactive).
With `C=CCOC(=O)[C@H]1[C@@H]2C(=O)O[C@@H](c3ccccc3)[C@@H](c3ccccc3)N2[C@@H](c2ccc(OCCOC(=O)[C@@H]3C[C@@H]4C(=O)N[C@@H](Cc5ccccc5)C(=O)N4[C@@H]3c3ccc(O)cc3)cc2)[C@]12C(=O)Nc1ccc(I)cc12` the z-score was 0.114 (inactive).
For `CCN1C(=O)C2CC(=O)C3C(CN(S(=O)(=O)c4ccc(C)cc4)C3c3ccc(C)cc3)C2C1=O` (stereo not drawn), the z-score was 0.398 (inactive).
With `C=C(C)C1CN([C@H](CO)c2ccccc2)C(=O)/C1=C\c1ccccc1` (stereo partly drawn) the z-score was 1.82 (inactive).
For `C=C(COC)C(=O)CC[C@H](OC(C)=O)c1ccc(CO)o1`, the z-score was 1.5 (inactive).
For `COC(=O)C(CC#Cc1ccc2c(c1)[C@]1(C(=O)N2)[C@H](C(=O)NC[C@H](O)c2ccccc2)[C@H]2C(=O)O[C@H](c3ccccc3)[C@H](c3ccccc3)N2[C@@H]1c1ccc(O)cc1)C(=O)OC`, the z-score was -1.02 (inactive).
For `C=C[C@H](OC)[C@@H](O)c1ccc(OC)c(O)c1`, the z-score was -0.0822 (inactive).
In the case of `CC[C@@H](O[Si](C#C[Si](C(C)C)(C(C)C)C(C)C)(C(C)C)C(C)C)c1cn(Cc2cccc(Cl)c2)nn1`, the z-score is reported as 0.909 (inactive).
For `COC(=O)C1=CC(c2ccc(CO)cc2)=CC(C2CC2)N(Cc2cc3c(cc2Br)OCO3)C=C1C(=O)OC` (stereo not drawn), the z-score was 0.841 (inactive).
For `O=C(NCCN1CCOCC1)[C@@H]1c2ccccc2C(=O)N(CC23CC4CC(CC(C4)C2)C3)[C@H]1c1ccc(CO)cc1`, the z-score was 0.534 (inactive).
In the case of `COCCCNC(=O)[C@@]1(CCC(=O)OC(C)(C)C)N=C(c2ccc(OCCCO)cc2)O[C@H]1c1ccccc1`, the z-score is reported as 1.25 (inactive).
For `CN1C2C=C(c3ccc(CO)cc3)C(C3C(=O)N(C(N)=O)C(=O)C32)C1C1CC1` (stereo not drawn), the z-score was 0.214 (inactive).
For `N#Cc1ccc(NN2C(C(O)c3ccc(B(O)O)cc3)C=CC3CN(c4ccccc4)C(=O)C32)cc1` (stereo not drawn), the z-score was 1.28 (inactive).
